Data taken from ChEMBL document CHEMBL1201862, “PubChem BioAssay data set” (2004).
Out of some 400,000 compounds screened, about 2,100 (0.53%) were called active. Another 14% or so got no clear call; they are omitted. The sample holds actives, similar compounds and a random draw of the others, so the mix is not that of the screen. How the calls were made is not given here.

Target: Ataxin-2 (Homo sapiens) (UniProt Q99700)
Experiment: qHTS for Inhibitors of ATXN expression.
Format: functional

Ataxin-2 (Homo sapiens), sequence (Q99700 whole entry): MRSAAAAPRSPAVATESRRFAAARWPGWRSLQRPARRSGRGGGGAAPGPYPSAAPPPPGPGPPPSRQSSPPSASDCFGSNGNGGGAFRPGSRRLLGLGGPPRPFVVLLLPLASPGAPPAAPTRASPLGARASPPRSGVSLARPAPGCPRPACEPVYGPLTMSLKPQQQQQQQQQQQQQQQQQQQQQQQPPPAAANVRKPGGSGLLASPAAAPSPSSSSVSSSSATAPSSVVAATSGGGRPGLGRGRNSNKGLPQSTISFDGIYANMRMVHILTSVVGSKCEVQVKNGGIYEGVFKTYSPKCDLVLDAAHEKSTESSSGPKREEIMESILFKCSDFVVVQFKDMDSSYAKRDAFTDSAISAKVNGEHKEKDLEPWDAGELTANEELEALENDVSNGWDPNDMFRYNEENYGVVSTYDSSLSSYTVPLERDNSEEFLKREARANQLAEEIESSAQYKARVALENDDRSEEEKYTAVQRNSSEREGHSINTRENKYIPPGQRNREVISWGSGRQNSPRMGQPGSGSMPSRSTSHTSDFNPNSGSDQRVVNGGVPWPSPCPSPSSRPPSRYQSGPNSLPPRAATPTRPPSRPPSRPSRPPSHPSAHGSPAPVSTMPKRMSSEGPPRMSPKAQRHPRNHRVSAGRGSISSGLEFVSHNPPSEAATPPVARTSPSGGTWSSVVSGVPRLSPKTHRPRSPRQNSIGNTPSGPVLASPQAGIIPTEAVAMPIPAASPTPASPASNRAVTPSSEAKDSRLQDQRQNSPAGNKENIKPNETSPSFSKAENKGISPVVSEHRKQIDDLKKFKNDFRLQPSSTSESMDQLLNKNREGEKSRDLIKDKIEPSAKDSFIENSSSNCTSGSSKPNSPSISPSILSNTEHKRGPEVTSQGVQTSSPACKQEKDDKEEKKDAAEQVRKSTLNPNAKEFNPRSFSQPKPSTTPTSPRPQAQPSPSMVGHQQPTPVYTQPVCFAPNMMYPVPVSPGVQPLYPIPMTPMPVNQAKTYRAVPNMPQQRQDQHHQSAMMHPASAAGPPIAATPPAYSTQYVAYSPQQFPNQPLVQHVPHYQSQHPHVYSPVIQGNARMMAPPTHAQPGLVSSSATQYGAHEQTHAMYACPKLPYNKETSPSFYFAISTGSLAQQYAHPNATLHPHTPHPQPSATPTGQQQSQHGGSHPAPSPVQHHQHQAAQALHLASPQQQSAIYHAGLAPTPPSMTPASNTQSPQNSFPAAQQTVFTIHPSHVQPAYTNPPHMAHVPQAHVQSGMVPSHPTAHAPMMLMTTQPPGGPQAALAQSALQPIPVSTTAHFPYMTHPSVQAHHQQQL

Row | Structure (SMILES) | Potency
1 | CCN(CC)CCCNC(=O)c1cn(-c2cccc(OC)c2)c(=O)c2ccccc12 | inactive
2 | Cc1cccc2c3c([nH]c12)CCNC3 | inactive
3 | CC(=O)CCC(=O)OCC(=O)c1ccc(C(F)(F)F)cc1 | inactive
4 | CC(C)(C)c1ccc(C(=O)N2CCC(=O)N([C@H](COCc3ccccc3)Cc3ccccc3)CC2)cc1 | 35.5 µM (active)
5 | CCn1cc2nc(SCc3cccc(OC)c3)n(Cc3ccc(Cl)cc3)c(=O)c2n1 | inactive
6 | COc1ccc(CNc2nc(C)cc(C)c2C#N)cc1 | inactive
7 | CCCCc1c(-c2cccc(Br)c2)ncn1CCc1ccccc1OC | 28.2 µM (active)
8 | COc1ccc(-c2cc(-c3nnc(COC(=O)c4ccncc4)o3)c3ccccc3n2)cc1OC | inactive
9 | CCOC(=O)C1CCCN(CCC(=O)Nc2cc(C)ccc2C)C1 (configuration not stated) | inactive
10 | O=C(NC(c1ccccc1)c1ccsc1)C1CCN(CCOc2ccc(Cl)cc2Cl)CC1 (configuration not stated) | 39.8 µM (active)
11 | NC(=O)C[n+]1ccc(C=NO)cc1 | inactive
12 | O=C(O)c1cccc(CSc2nnc(-c3cccnc3)o2)c1 | inactive
13 | COCCCNC(=O)/C(C#N)=C/c1c(N2CCN(C)CC2)nc2c(C)cccn2c1=O | inactive
14 | CCN1C(=O)c2cccc3c(S(=O)(=O)NCC4CCCO4)ccc1c23 (configuration not stated) | inactive
15 | CC(=O)NNC(=O)c1sc(=S)n2c1[nH]c(=O)c1sccc12 | inactive
16 | O=C(CN1C(=O)NC2(CCCC2)C1=O)NNC(=O)c1ccccc1F | inactive
17 | Cc1c(Br)c(=O)oc2c(Br)c(O)c(O)cc12 | inactive
18 | CN(c1ccccc1)c1ccc(/C=C/[N+](=O)[O-])cc1 | 25.1 µM (active)
19 | COc1cc(OC)cc(C(=O)NNC(=S)NC(=O)c2cccnc2)c1 | inactive
20 | CCN1C(=O)c2cccc3c(S(=O)(=O)N(C)C)ccc1c23 | inactive
21 | O=C(CSc1cccc[n+]1[O-])c1cc(Cl)ccc1Cl | 3.77 µM (active)
22 | CCC(C)[C@@H](NC(=O)OC(C)(C)C)c1nnc(S(=O)(=O)Cc2cccc(C)c2)o1 (some centres not stated) | 22.4 µM (active)
23 | Cc1ccc2nc3c(cc2c1)c(NC(=O)C(C)(C)C)nn3CC(C)C | inactive
24 | COC(=O)c1ccsc1NC(=O)c1cccc(OC)c1 | inactive
25 | CC(C)CC1C(=O)N(Cc2cn(CCC3OCCO3)nn2)CCS(=O)(=O)N1Cc1ccc(-c2ccc(Cl)c(Cl)c2)cc1 (configuration not stated) | 39.8 µM (active)
26 | COCCn1c(SCC(=O)NCc2ccc(OC)c(OC)c2)nc2ccccc21 | inactive

Row | Structure (SMILES) | Potency
27 | COc1cc(C(CCN2CCCC(C)C2)c2c(OC)cc(OC)c3c(-c4ccccc4)cc(=O)oc23)cc(OC)c1OC (configuration not stated) | 31.6 µM (active)
28 | CCN(CC)c1ccc(/C=C/c2ccc3ccc(OC)cc3[n+]2CC)cc1 | 2.82 µM (active)
29 | O=C(Nc1ccc(C(=O)NCCCN2CCN(c3ccc(F)cc3)CC2)cc1)C1=CSCCO1 | inactive
30 | Cc1ccc(C(C)NC(=O)C23CC4CC(CC(C4)C2)C3)cc1 (configuration not stated) | inactive
31 | CCOC(=O)C(CC(=O)O)NCc1ccco1 (configuration not stated) | inactive
32 | CCOCCC(=O)Nc1nnc(CCc2ccccc2)s1 | inactive
33 | COc1ccc(NC(=O)CN2CCN(CC(=O)Nc3ccc(OC)cc3)CC2)cc1 | inactive
34 | CCCCCC(=O)NC(=S)Nc1ccc(Cl)cn1 | inactive
35 | COc1ccc(NC(=O)CSc2ccc3c4c(cccc24)C(=O)c2ccccc2-3)cc1 | 22.4 µM (active)
36 | CCN(CC)S(=O)(=O)c1ccc2c(c1)N(CC(=O)NCCCN1CCN(c3cc(Cl)ccc3C)CC1)C(=O)CO2 | 31.6 µM (active)
37 | COc1ccccc1-c1noc(CSc2nnc(Cc3ccccc3)n2-c2ccc(C)c(C)c2)n1 | 35.5 µM (active)
38 | Nc1c(C(=O)CSc2nnc(Nc3ccc(F)cc3)s2)c(=O)[nH]c(=O)n1C1CC1 | inactive
39 | Oc1ccc(NCc2ccccc2OCc2ccccc2)cc1 | 39.8 µM (active)
40 | O=S(=O)(CCN1C=CC(C(F)(F)F)=NCC1)c1ccc(Cl)cc1Cl | inactive
41 | O=S(=O)(/C=C/c1ccccc1)NCc1ccccc1Cl | inactive
42 | CC[C@H](C)/C=C/C1=CC2=C(Cl)C(=O)[C@@]3(C)OC(=O)C(C(=O)[C@H](C)[C@@H](C)O)=C3C2=CO1 | 11.9 µM (active)
43 | N#C/C(=C\c1c(Oc2ccccc2Cl)nc2ccccn2c1=O)C(=O)NC1CCS(=O)(=O)C1 (configuration not stated) | inactive
44 | COCCn1/c(=N/C(=O)c2cc(-c3cccs3)nc3ccccc23)sc2cc(S(N)(=O)=O)ccc21 | inactive
45 | COc1ccc(CCn2c(=S)[nH]c3ccc(N4CCOCC4)cc3c2=O)cc1OC | inactive
46 | O=C(c1ccc(Br)cc1)C(CN1CCOCC1)c1ccccc1 (configuration not stated) | 29.9 µM (active)
47 | COC(=O)c1ccc2[nH]c3cccc(/C(=C/c4ccccc4)c4ccccc4)c3c2c1 | 39.8 µM (active)
48 | CN1CCN(c2ccc3sc(-n4ccc5ccccc54)nc3c2)CC1 | 39.8 µM (active)
49 | COc1ccc(-c2nn(-c3ccccc3)cc2/C=N/Nc2ccc3ccccc3n2)cc1OC | inactive
50 | C/C(=N\NC(=O)c1cc2ccccc2cc1O)c1ccc(C)o1 | inactive
51 | Cc1ccc(OCCn2cnc3ccccc3c2=O)c([N+](=O)[O-])c1 | inactive
52 | COc1ccncc1-c1ccc(C2=CC(=O)CC(C)(C)C2=O)cc1 | 35.5 µM (active)

Row | Structure (SMILES) | Potency
53 | Cn1c2ccccc2c2cc(C(=O)NNC(=O)CCl)sc21 | 15 µM (active)
54 | CN1C(=O)c2cccc(NCCCN3C(=O)c4ccccc4C3=O)c2C1=O | inactive
55 | COc1ccc(-c2cc(C(F)(F)F)n3nc(C(=O)NCCN4CCOCC4)cc3n2)cc1 | inactive
56 | Cc1ccc(NN2C(=O)C=C(c3ccc(Cl)cc3)C2=O)cc1 | 28.2 µM (active)
57 | CCC(C)n1c(=N)c(C(=O)NCc2ccccc2)cc2c(=O)n3cc(C)ccc3nc21 (configuration not stated) | inactive
58 | Cc1cccc(CC(=O)NC2CCN(C)CC2)c1 | inactive
59 | CC(=O)Oc1c(Cl)cc(Cl)cc1/C=C/c1ccc2ccccc2n1 | inactive
60 | Cc1ccc(CNC(=O)CN(C)S(=O)(=O)c2ccc(F)cc2)cc1 | inactive
61 | O=CN(c1ccccc1)c1ccc2ccccc2c1 | inactive
62 | COc1ccccc1CNC(=O)CCC1N=C2c3ccccc3N=C(SCc3ccc(C)cc3C)N2C1=O (configuration not stated) | 17.8 µM (active)
63 | O=C(CN1C(=O)NC2(CCOc3ccccc32)C1=O)Nc1ccc(F)c(F)c1F (configuration not stated) | inactive
64 | CCN(CC)c1ccc(/C=N/NC(=O)c2cccc(S(=O)(=O)Nc3ccccc3OC)c2)c(O)c1 | inactive
65 | O=S(=O)(c1ccc(F)cc1)N(CC(O)Cn1c2ccccc2c2ccccc21)c1ccccc1 (configuration not stated) | 22.4 µM (active)
66 | C/C(=N\OCC(=O)Nc1ccccc1C(=O)O)c1cccs1 | inactive
67 | COc1ccc(Nc2cc(C)c3cc(NC(=O)Cc4c(F)cccc4Cl)ccc3n2)cc1 | inactive
68 | C=CCC(Nc1ccccc1)C12C=CC(O1)C(C(=O)OC)=C2C(=O)OC (configuration not stated) | 39.8 µM (active)
69 | C#CCNC(=O)C[C@@H]1C[C@@]2(C(=O)OCC)CCCC=C2N(CCCCCCCC)C1=O | 20 µM (active)
70 | Cc1ccc(S(=O)(=O)Nc2cccc(N(C)S(C)(=O)=O)c2)cc1[N+](=O)[O-] | inactive
71 | O=C(CNC(=O)c1ccccc1Br)N/N=C/c1ccccc1O | inactive
72 | C=Cc1ccc(Cn2c(C(=O)O)c(CNCCc3ccco3)c3ccc(C)cc32)cc1 | 22.4 µM (active)
73 | Cc1ccc2[nH]c3c(c2c1)SC(C)(C)CC3=O | inactive
74 | CCc1c(O)nc2c(c(C)nn2-c2ccccc2)c1C | inactive
75 | Cc1cccc2c3c([nH]c12)C(=O)CC(C)(C)S3 | inactive
76 | O=C(Cc1ccccc1F)Nc1ccccc1-c1ccccc1 | inactive
77 | CN(C)c1c2ccccc2nc2c(F)c(F)c(F)c(F)c12 | inactive
78 | C=C(C)CSc1cc(C)c(C#N)c2nc3ccccc3n12 | inactive

Row | Structure (SMILES) | Potency
79 | CC1CCN(S(=O)(=O)c2ccc3nc(Nc4cccc(F)c4)ccc3c2)CC1 | 35.5 µM (active)
80 | O=[N+]([O-])c1ccc(Cl)cc1N/N=C/c1ccncc1 | inactive
81 | Nc1nnnn1/N=C/c1cc(Cl)ccc1O | inactive
82 | COc1ccc(NC(=O)c2ccc(NC(=O)CN3CCN(c4ccc(O)cc4)CC3)cc2)cc1 | 31.6 µM (active)
83 | CCOC(=O)c1ccc(NS(=O)(=O)c2c(C)n(C)c(=O)n(C)c2=O)cc1 | inactive
84 | Cc1cc(/N=C/C=C2/N(C)c3ccccc3C2(C)C)n(CCC#N)n1 | 15.8 µM (active)
85 | C[C@H](CO)N1C[C@H](C)[C@@H](CN(C)C(=O)Nc2ccc3c(c2)OCO3)Oc2c(NC(=O)Nc3ccc(C(F)(F)F)cc3)cccc2C1=O | 22.4 µM (active)
86 | COc1ccc(OC)c(Nc2cc(C(=O)NCc3ccccc3)c3ccccc3n2)c1 | inactive
87 | CC(NC(=O)OC(C)(C)C)C(=O)Oc1cc2oc(=O)cc(-c3ccccc3)c2cc1Cl (configuration not stated) | inactive
88 | Cc1cc(CNC(=O)c2cccc([N+](=O)[O-])c2C)c2ccccc2n1 | inactive
89 | C/C=C(\C)C(=O)OC1CC(C)(C)C[C@H]2C3=CC[C@@H]4[C@@]5(C)CCC(O[C@@H]6O[C@@H](C(=O)O)[C@@H](O)C(O[C@@H]7OC[C@H](O)[C@@H](O)[C@@H]7O[C@@H]7OC(CO)C(O)[C@@H](O)[C@@H]7O)C6O[C@@H]6OC(CO)C(O)C(O)C6O)[C@@](C)(CO)[C@@H]5CC[C@]4(C)[C@]3(C)CC(O)[C@@]12CO (some centres not stated) | 31.6 µM (active)
90 | CCOC(=O)N1CCC(NS(=O)(=O)c2ccc(C)cc2)CC1 | inactive
91 | CN(C)CCCN(C(=O)c1cccs1)c1nc2cc3c(cc2s1)OCO3 | inactive
92 | CC(=O)Nc1scc(C)c1-c1nc2ccccc2s1 | inactive
93 | O=C(CSc1cccc2cccnc12)N/N=C/c1cccnc1 | 39.8 µM (active)
94 | OCCNc1c2ccccc2nc2ccccc12 | inactive
95 | CN1CCN(c2ccccc2NC(=S)NC(=O)c2cc3ccccc3o2)CC1 | 39.8 µM (active)
96 | Oc1c(Cl)cc(Cl)cc1/C=N/c1ccc(N2CCOCC2)cc1 | inactive
97 | CC[C@@]1(O)C(=O)OCc2c1cc1n(c2=O)Cc2cc3c(CN(C)C)c(O)ccc3nc2-1 | inactive
98 | Cc1ccc(-c2nc(Nc3ccc(N4CCOCC4)cc3)c3ccccc3n2)cc1 | inactive
99 | Oc1ccc(C23CC4CC(CC(C4)C2)C3)cc1O | 39.8 µM (active)
100 | CCCc1cc(NC(=O)COC(=O)c2nccnc2N)n(-c2ccccc2)n1 | inactive
101 | Cn1ncc2c(ON=C(N)c3ccc(C(C)(C)C)cc3)ncnc21 | 39.8 µM (active)
102 | Cc1ccc(-c2cc(-c3ccco3)c3c(N)c(C(=O)NN)oc3n2)cc1 | inactive
